Calls of active or inactive are those of the source. Unless noted, the rule behind the calls is not given here.
Key:
[1] = compound effects on lung adenocarcinoma cell viability – A549, calcein-AM fluorescence, 48 h, basal, profiling panel (AID 1162); conditions: higher = more signal; note: test concentration not given here
[2] = compound effects on differentiated 3T3-L1 adipocyte viability – cell-based, 3T3-L1 adipocytes, calcein-AM fluorescence, 48 h, basal, profiling panel (AID 1163); conditions: 3T3-L1 adipocytes viability, higher = more signal; note: test concentration not given here
[3] = compound effects on hepatocellular carcinoma cell viability – HepG2, calcein-AM fluorescence, 48 h, basal, profiling panel (AID 1164); conditions: higher = more signal; note: test concentration not given here
[4] = compound effects on multiple myeloma cell viability – MM1S, calcein-AM fluorescence, 48 h, basal, profiling panel (AID 1165); conditions: higher = more signal; note: test concentration not given here
[5] = calcein-AM signal in unstimulated myeloma cells – cell-based, calcein-AM fluorescence, 48 h, PK04 Diversity Set, profiling panel (AID 1166); conditions: RPMI8226 myeloma viability, higher = more signal;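 note: cells grown under basal conditions without added stimulus; test concentration not given here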
[6] = JC-1 mitochondrial signal, unstimulated HepG2 cells – cell-based, JC-1 fluorescence, 24 h, 100 nL compound, profiling panel (AID 1167); conditions: HepG2 mitochondrial potential, higher = more signal; note: test concentration not given here
[7] = JC-1 mitochondrial signal, unstimulated adipocytes – cell-based, JC-1 fluorescence, 3T3-L1 adipocytes, 24 h, 100 nL compound, profiling panel (AID 1168); conditions: JC-1 mitochondrial fluorescence, higher = more signal, called active from +8 up or from −8 down; note: test concentration not given here
[8] = JC-1 mitochondrial signal, unstimulated myeloma cells – cell-based, JC-1 fluorescence, RPMI8226, 24 h, 100 nL compound, profiling panel (AID 1169); conditions: JC-1 mitochondrial potential fluorescence, higher = more signal; note: test concentration not given here
[9] = JC-1 mitochondrial signal, unstimulated MM1S myeloma – cell-based, JC-1 fluorescence, 24 h, 100 nL compound, profiling panel (AID 1170); conditions: MM1S mitochondrial potential, higher = more signal; note: test concentration not given here
[10] = resazurin metabolic signal in A549 cells – cell-based, resazurin fluorescence, 24 h, PK04 Diversity Set, profiling panel (AID 1171); conditions: A549 viability, higher = more signal, called active from +8 up or from −8 down; note: test concentration not given here
[11] = resazurin metabolic signal in HepG2 cells – cell-based, resazurin fluorescence, 24 h, PK04 Diversity Set, profiling panel (AID 1172); conditions: HepG2 viability, higher = more signal; note: test concentration not given here
[12] = budding yeast growth changes without added modifier – OD600, strain BY4716, 24 h, basal condition, primary screen (AID 1173); conditions: S. cerevisiae BY4716 growth, OD600, 24 h; higher = more signal, called active from +8 up or from −8 down
[13] = viability profiling in MM1S myeloma cells – cell-based, resazurin fluorescence, basal, 24 h, PK04 Diversity Set, profiling panel (AID 1174); conditions: higher = more signal, called active from +8 up or from −8 down; note: test concentration not given here
[14] = target: Dihydroorotate dehydrogenase (quinone), mitochondrial (Plasmodium falciparum (isolate 3D7)) (UniProt Q08210); test: inhibition of P. falciparum DHODH – biochemical, C-terminal His tag, absorbance 600 nm, primary screen (AID 1175); conditions: PfDHODH enzyme, DCIP absorbance 600 nm; higher = more signal, called active from +8 up or from −8 down;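 note: recombinant parasite enzyme with a five histidine tag at its C terminus; test concentration not given here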
[15] = inhibition of PAO1 biofilm formation – strain PAO1, LB-PBS medium, absorbance 600 nm, primary screen (AID 1176); note: test concentration not given here; conditions: P. aeruginosa PAO1 growth/biofilm, A600, 12 h; higher = more signal
[16] = growth modulation of vineyard yeast isolate – strain RM11-1a, OD600, basal, 24 h, primary screen (AID 1177);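 note: cultures grown under basal conditions with no added stressor; test concentration not given here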; conditions: S. cerevisiae RM11-1a growth, OD600, 24 h; higher = more signal, called active from +8 up or from −8 down
[17] = growth of efflux-deficient E. coli DRC39 – strain DRC39, OD650, 24 h, E. coli filamentation inducers, primary screen (AID 1178);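 note: growth measured as culture turbidity by optical density at 650 nm; test concentration not given here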; conditions: E. coli DRC39 acrAB, higher = more signal, called active from +8 up or from −8 down
[18] = growth of efflux-deficient E. coli DRC39 – strain DRC39, OD650, 48 h, E. coli filamentation inducers, primary screen (AID 1179);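 note: screen aims at cell division blockers that make cells filament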; conditions: E. coli DRC39 delta-acrAB growth, higher = more signal, called active from +8 up or from −8 down
[19] = viability profiling in RPMI8226 myeloma cells – cell-based, resazurin fluorescence, basal, 24 h, PK04 Diversity Set, profiling panel (AID 1180); conditions: higher = more signal;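 note: RPMI8826 multiple myeloma cell line at 5000 cells per well; test concentration not given here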
[20] = target: E3 ubiquitin-protein ligase XIAP (Homo sapiens) (UniProt P98170); test: small molecules binding XIAP protein – biophysical, small-molecule microarray, fluorescence 635 nm, primary screen (AID 1181); conditions: higher = more signal;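 note: score merges 667 nm emission and signal to noise over triplicate slides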
Sequence of E3 ubiquitin-protein ligase XIAP (Homo sapiens) (P98170 whole entry, looked up): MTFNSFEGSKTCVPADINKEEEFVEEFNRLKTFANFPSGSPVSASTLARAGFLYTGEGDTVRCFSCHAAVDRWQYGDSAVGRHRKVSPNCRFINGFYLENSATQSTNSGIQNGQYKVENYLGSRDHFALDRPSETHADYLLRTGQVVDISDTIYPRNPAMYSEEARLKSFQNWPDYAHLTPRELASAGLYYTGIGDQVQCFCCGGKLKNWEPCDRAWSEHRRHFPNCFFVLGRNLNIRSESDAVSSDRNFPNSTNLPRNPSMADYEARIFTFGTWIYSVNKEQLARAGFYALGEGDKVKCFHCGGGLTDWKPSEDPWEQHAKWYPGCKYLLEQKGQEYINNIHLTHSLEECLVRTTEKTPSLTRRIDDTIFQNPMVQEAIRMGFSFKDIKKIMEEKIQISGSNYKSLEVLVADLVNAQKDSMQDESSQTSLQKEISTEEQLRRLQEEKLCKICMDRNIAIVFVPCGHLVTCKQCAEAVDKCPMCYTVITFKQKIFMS

Sequence of Dihydroorotate dehydrogenase (quinone), mitochondrial (Plasmodium falciparum (isolate 3D7)) (Q08210 whole entry, looked up): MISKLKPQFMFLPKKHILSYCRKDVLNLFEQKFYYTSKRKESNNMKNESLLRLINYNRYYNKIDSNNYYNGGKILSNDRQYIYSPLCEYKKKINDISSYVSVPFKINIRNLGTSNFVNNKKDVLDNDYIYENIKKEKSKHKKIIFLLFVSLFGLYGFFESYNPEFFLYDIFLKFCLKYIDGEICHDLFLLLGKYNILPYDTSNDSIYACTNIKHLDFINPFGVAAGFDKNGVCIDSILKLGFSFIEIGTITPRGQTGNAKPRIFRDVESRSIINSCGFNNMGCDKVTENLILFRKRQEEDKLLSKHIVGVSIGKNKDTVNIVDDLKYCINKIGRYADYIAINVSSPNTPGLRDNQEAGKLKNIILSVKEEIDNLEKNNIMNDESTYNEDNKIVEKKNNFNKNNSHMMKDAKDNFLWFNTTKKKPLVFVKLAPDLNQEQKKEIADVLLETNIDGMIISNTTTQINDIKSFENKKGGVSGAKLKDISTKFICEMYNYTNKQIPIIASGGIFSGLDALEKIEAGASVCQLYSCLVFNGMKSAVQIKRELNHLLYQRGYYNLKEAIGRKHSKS

Compound	z-score [1]	z-score [2]	z-score [3]	z-score [4]	z-score [5]	z-score [6]	z-score [7]	z-score [8]	z-score [9]	z-score [10]	z-score [11]	z-score [12]	z-score [13]	composite z-score [14]	z-score [15]	z-score [16]	z-score [17]	z-score [18]	z-score [19]	composite z-score [20]
COCCOC(=O)N1C(=O)[C@@]2(c3cc(C#CCC(C(=O)OC)C(=O)OC)ccc31)[C@H](c1ccc(O)cc1)N1[C@H](c3ccccc3)[C@H](c3ccccc3)OC(=O)[C@H]1[C@@H]2C(=O)Nc1nc2ccccc2s1	-0.451	0.982	-0.0867	0.121	-0.6	-1.18	-1.98 (inactive)	-0.164	0.0358	0.066 (inactive)	0.623	-0.146 (inactive)	-1.05 (inactive)	-1 (inactive)	0.321 (inactive)	0.559 (inactive)	-0.709 (inactive)	-0.961 (inactive)	-0.157	-0.138
CC1CC/C=C\[C@H]2OC34C=CCN(CCN5CCOCC5)C(=O)[C@H]3N(CCCO)C(=O)[C@@H]4C2C(=O)O1 (stereo not given in full)	-0.451	0.483	-0.723	1.22	0.42	-0.734	-0.711 (inactive)	0.741	0.649	-0.467 (inactive)	-0.505	0.356 (inactive)	-0.431 (inactive)	0.199 (inactive)	0.233 (inactive)	0.296 (inactive)	-0.47 (inactive)	-0.496 (inactive)	-0.479	0.158
COC(=O)[C@@]1(Cc2ccc(F)cc2)[C@H]2c3cc(C(=O)N(C)C)n(C)c3C[C@H]2CN1C(=O)c1ccccc1	0.888	-0.0909	-0.408	-0.364	-0.119	0.216	-0.574 (inactive)	-0.325	-0.481	-0.452 (inactive)	-0.476	0.109 (inactive)	-0.911 (inactive)	0.0197 (inactive)	0.026 (inactive)	0.626 (inactive)	-0.657 (inactive)	-0.705 (inactive)	-0.521	0.147
CCOc1cc(C(O)C2C=CC3C(=O)N(c4ccccc4)C(=O)C3N2Nc2ccccc2F)ccc1O (stereo not given)	0.0113	0.521	0.294	-0.495	-0.18	-1.58	-0.945 (inactive)	-0.853	0.699	-0.928 (inactive)	-1.42	-3.57 (inactive)	-0.454 (inactive)	0.717 (inactive)	0.931 (inactive)	1.78 (inactive)	-0.223 (inactive)	-0.541 (inactive)	-0.318	-0.273
CCCN1C(=O)[C@@]2(c3ccc([N+](=O)[O-])cc3)CC(=O)N(CC34CC5CC(CC(C5)C3)C4)[C@@H]2c2ccc(CO)cc21	0.129	-0.4	-0.301	-0.194	0.448	-0.885	-0.656 (inactive)	0.282	-0.315	0.0382 (inactive)	-0.113	-0.547 (inactive)	-0.148 (inactive)	-4.78 (inactive)	0.186 (inactive)	-0.664 (inactive)	0.2 (inactive)	-0.255 (inactive)	-0.559	0.0666
[N-]=[N+]=Nc1ccccc1C[C@@]1(C(=O)NCC(O)CO)N=C(c2ccc(OCCCO)cc2)O[C@@H]1c1ccccc1 (stereo not given in full)	0.378	-0.326	0.75	-0.39	-0.342	0.582	-0.186 (inactive)	-1.2	-0.145	-0.235 (inactive)	0.559	-2.46 (inactive)	0.33 (inactive)	0.303 (inactive)	-0.456 (inactive)	0.302 (inactive)	0.443 (inactive)	-0.0622 (inactive)	0.0762	0.0049
C=C(C)[C@@H]1CC=C(C(O)C2C=CC3C(=O)N(C)C(=O)C3N2Nc2ccc([N+](=O)[O-])cc2[N+](=O)[O-])CC1 (stereo not given in full)	-0.34	-0.924	-0.303	-0.731	-2.48	-0.286	-1.71 (inactive)	0.553	-0.755	-0.375 (inactive)	-0.902	0.522 (inactive)	-1.28 (inactive)	-0.109 (inactive)	0.599 (inactive)	0.442 (inactive)	-0.358 (inactive)	-0.339 (inactive)	-1.1	0.158
CN(C)CCCCNC(=O)[C@H]1C[C@H]2C(=O)N3CCC[C@H]3C(=O)N2[C@H]1c1cccc(OCCO)c1	-0.893	-0.0471	-0.458	0.123	0.291	-1.05	0.119 (inactive)	0.712	0.0655	0.677 (inactive)	-0.0329	0.949 (inactive)	0.299 (inactive)	0.483 (inactive)	0.202 (inactive)	1.76 (inactive)	-0.0332 (inactive)	-0.536 (inactive)	-0.116	0.906
CCOC(=O)C1=C[C@@H](C(C)(C)C)N(S(=O)(=O)c2ccc(C)cc2)[C@H]1c1ccc(C#N)cc1	-0.368	-0.316	-1.12	-2.79	-2.17	1.63	-0.398 (inactive)	-0.372	-0.555	1.69 (inactive)	-0.718	2.25 (inactive)	-0.153 (inactive)	-0.158 (inactive)	0.16 (inactive)	1.56 (inactive)	-0.264 (inactive)	-0.361 (inactive)	-1.22	-0.0559
